# In the library only some 9.5% were active in any assay of this set; here they are far more common.
# RE007 growth inh – less growth of the S. pombe RE007 Vpr strain | S. pombe RE007 Vpr strain, BacTiter-Glo ATP luminescence, 24 h | AID 651644 | Potency, µM (titrated, usually from 92.2 µM), for the others: at the highest dose activity change, negative = less growth, actives largely listed as inhibitors | 360,000 tested, 0.21% active; active = well fitted falling curve with a large enough effect; inconclusive = small, poorly fitted or top-dose-only effect; inactive = no such curve, though single readings can be large or run the other way; note: % is set by controls: 0 for no effect and ±100 for the full control effect; nearly all actives have a fitted effect of over 50% in size
#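 Fission yeast RE007 carrying one integrated HIV-1 vpr copy, seeded at OD 0.01 in PMG+AL medium with 23 nL pinned compound. Grown 24 h at 30 degrees; viability read by BacTiter-Glo luminescence after 5 min.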
# NS1 inh – blocks influenza NS1 protein function | Potency, µM (titrated, usually from 46.1 µM), inactives show at the top dose activity, positive = more growth | 270,000 tested, 0.4% active | AID 2326; calls by dose curve; note: actives are rising curves; nearly all actives have a fitted effect of over 50% in size
#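 Growth recovery, yeast-based: influenza A NS1 expressed in S. cerevisiae causes slow growth, and suppressors are detected by OD600. The parent strain without NS1 is used as positive control.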
# Pf growth 96h – P. falciparum growth inhibition at 96 hour, primary screen for plastid delayed-death inhibitors; 320,000 tested, 6.9% active; Potency, µM (doses to about 28.7 µM), without a hit: at the top dose activity change, negative = inhibition, usual class: inhibitors; P. falciparum luciferase reporter growth, 96 h; AID 504834; note: % is set by controls: 0 for no effect and ±100 for the full control effect
#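 96 h incubation, 37 C, 5% CO2, of luciferase-reporter P. falciparum-infected RBCs (2% hematocrit, 0.05% parasitemia final) with test compounds; endpoint luminescence.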
# SARS PLpro yeast – inhibitors of SARS-CoV papain-like protease in yeast | Potency, µM (top dose mostly 32.9 µM), for inactives: at the highest dose activity, positive = growth rescue, usual class: activators | S. cerevisiae expressing SARS-CoV PLpro, growth rescue | 330,000 tested, 0.19% active; calls by dose curve; note: 0% is about no effect; nearly all actives have a fitted effect of over 55% in size
# Pf growth 48h – inhibits P. falciparum growth in the first generation, 48 h; P. falciparum luciferase growth in erythrocytes, 48 h; Potency, µM (series often up to 28.7 µM), for inactives: at the highest dose activity change, negative = inhibition, usual class: inhibitors; 310,000 tested, 5.9% active; AID 504832; note: % is set by controls: 0 for no effect and ±100 for the full control effect
#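 In quantitative HTS format, infected erythrocytes bearing luciferase-reporter parasites were treated for a single generation at 37 C. Luminescence after adding detection reagent served as the growth measure.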
# Active calls of the source: *; ? = inconclusive; / = no result shown; [ ] = dose if it differs, or a comment. Unless noted, calls come from the whole dose curve; as a rule, active = well fitted inhibition curve with a large enough effect; inconclusive = small, poorly fitted or top-dose-only effect, or another doubt; inactive = no such curve, though single readings can be large or run the other way. Potency is the fitted concentration of half-maximal effect.
SMILES,RE007 growth inh,NS1 inh,Pf growth 96h,SARS PLpro yeast,Pf growth 48h
COC(=O)c1c(NC(=O)C2c3ccccc3Oc3ccccc32)sc(C)c1C,1.6%,6.0%,?,0.2%,18.9%
CC(C)OC(=O)c1cc2c(ccn2-c2ccc(F)cc2)n1CC(=O)N1CCN(C(=O)c2ccco2)CC1,1.0%,2.2%,?,-1.6%,1.65µM*
N#CC1(NC(=O)CSc2nc3ccccc3s2)CCCCC1,7.9%,/,-14.6%,-2.7%,?
COC(=O)C1CCN(C(=O)CN2C(=O)NC(CC(C)C)C2=O)CC1 (stereo not given),32.5%,/,/,-1.3%,/
CCOP(=O)(c1ccccc1)c1nc(-c2ccc(F)cc2)oc1N1CCCCC1 (stereo not given),-3.0%,-7.7%,-6.4%[5.75 µM],2.3%,9.28µM*
CCOc1ccc(NC(=O)CSc2nc(=O)n(CCCN3CCOCC3)c3c2CCC3)cc1,-14.2%,/,1.0%,-17.9%,?
CCOc1ccc(NS(=O)(=O)c2ccc(-c3ccc(=O)[nH]n3)o2)cc1,18.9%,0.4%,39.9%,1.4%,-8.8%
COc1ccc(-c2cc(C(=O)Nc3cccc(S(=O)(=O)NCc4ccco4)c3)c3ccccc3n2)cc1OC,13.0%,21.0%,?,0.6%,2.08µM*
O=C(O)CCCN1C(=O)C(=O)/C(=C(/O)c2ccc(Cl)cc2)C1c1ccccc1 (stereo not given),4.9%,6.0%,62.7%,0.6%,44.2%
Cc1ccc2c(c1)CC(C)N2S(=O)(=O)c1nnc(NC(=O)CC(C)C)s1 (stereo not given),0.1%,-6.1%,90.3%,-0.6%,?
CC(NC(=O)Nc1ccc(Cl)cc1)c1ccccc1 (stereo not given),3.0%,-15.8%,10.4µM*,-3.5%,23.6%
Cc1ccc([C@H]2C[C@@H](n3cc(C4CC4)nn3)[C@H](O)CN2C(=O)C2CCCCC2)cc1,8.0%,/,/,/,/
Cc1ccc(C2=NN(S(=O)(=O)c3ccccc3)C(c3ccco3)C2)cc1 (stereo not given),1.0%,/,11.7µM*,-0.1%,9.28µM*
C=C1C(=O)OCC2C(C(=O)O)=CC3C(C)C(C)=CC123 (stereo not given),20.5%,/,/,/,/
COC(=O)c1cc2c(ccn2-c2ccc(F)cc2)n1CC(=O)N1CCN(C(=O)c2ccco2)CC1,-12.2%,-36.5%,11.9%,4.5%,?
Cc1ccc2nc3c(c(Nc4ccccc4)c2c1)CCC3,0.1%,-33.0%,9.28µM*,-1.2%,?
CCOC(=O)c1cccc(NC(=O)C2CCCN(S(=O)(=O)c3c(C)nn(C)c3C)C2)c1 (stereo not given),-4.0%,-20.1%,9.28µM*,11.9%,/
CCOC(=O)Cn1cnc2c(cnn2-c2ccccc2)c1=O,10.2%,1.9%,-16.5%,3.7%,-13.1%
Fc1ccc2nc(Nc3nc4c(F)cccc4s3)sc2c1,-12.3%,-1.3%,?,/,-17.9%
Cc1ccc(C)c(N(C)S(=O)(=O)c2ccc3c(c2)oc(=O)n3C)c1,10.6%,5.4%,0.4%,0.4%,?
COc1ccc(C[N+](C)(C)N)cc1OC,/,-0.7%,/,/,/
CCOC(=O)c1cc(-c2ccc(OC)cc2)nc2c1c(C)nn2CCC#N,-13.5%,2.0%,/,-7.9%,5.22µM*
CCCN(C(=O)CSc1nc2cc(S(=O)(=O)N(CC)CC)ccc2o1)C1CCS(=O)(=O)C1 (stereo not given),25.4%,/,5.22µM*,4.9%,?
CCCCc1nnc(NC(=O)C(C)Sc2nc(O)c(Cc3ccccc3)c(=O)[nH]2)s1 (stereo not given),-3.2%,2.7%,0.1%,-1.4%,-1.2%
CSCC[C@H](NC(=O)N1CCn2c1nc1ccccc12)C(=O)NCc1ccc(F)cc1,-10.0%,-9.5%,11.7µM*,2.5%,?
SMILES,RE007 growth inh,NS1 inh,Pf growth 96h,SARS PLpro yeast,Pf growth 48h
O=C(NCC1(N2CCOCC2)CCCCC1)c1cccc(S(=O)(=O)Nc2ccc(F)cc2)c1,3.8%,/,?,-7.0%,10.4µM*
CC1CCc2cc(F)cc3c(=O)c(C(=O)O)cn1c23 (stereo not given),6.2%[18.4 µM],-0.2%,?,-0.3%,7.0%
Cc1ccc2oc(=O)c3cnn(CC(=O)N4CCc5ccccc5C4)c3c2c1,-10.2%,-148.0%,2.62µM*,5.3%,/
COc1ccc(Nc2nccc(-c3cccc(N)c3)n2)cc1,2.6%,?,27.2%,-3.0%,102.8%
CCOC(=O)c1c(/C=N/Nc2ccccc2)c2sc(C)cc2n1C,/,/,?,-15.9%,9.28µM*
CC(C)(C)c1ccc(CN2CCN([C@H](c3ccccc3)c3ccc(Cl)cc3)CC2)cc1,/,-10.3%,7.57µM*,/,16.9µM*
O=C1C(=O)c2ccccc2-c2ccccc21,?,-39.3%,?,-54.4%,/
Cc1ccc(C(=O)OCC(=O)c2ccc(S(=O)(=O)N3CCCCC3)cc2)o1,27.2%,/,2.1%,-3.6%,-10.0%
COc1ccc(N2CCN(CCCNC(=O)C3CCCN(S(=O)(=O)c4c(C)n[nH]c4C)C3)CC2)cc1 (stereo not given),-4.5%,/,?,1.9%,-26.3%
CCOc1cc(C)ccc1OCc1nnc(SCC(=O)c2cccc([N+](=O)[O-])c2)n1C,7.2%,23.3%,11.7µM*,?,?
O=C(O)c1cn(-c2ccc(N3CCCC3)c(F)c2)c2c(F)c(F)c(F)cc2c1=O,3.4%,/,1.7%,1.8%,19.0%
CCc1ccc(Nc2nnc(SCC(=O)N(C)C3CCS(=O)(=O)C3)s2)cc1 (stereo not given),21.1%,-5.2%,?,-0.6%,9.28µM*
CC(C(=O)NC1CCCC1)N(C(=O)Cn1nnc(-c2ccc(F)cc2)n1)c1ccccc1F (stereo not given),-15.8%,5.3%,?,2.3%,?
Cc1ccc(Cc2c(-c3ccc(F)cc3)nc3cc(C)ccn23)cc1,-18.3%,/,/,/,/
CCNC(=O)C1CCCN(C(=O)c2ccc(C(F)(F)F)cc2)CC1 (stereo not given),-20.2%[18.4 µM],/,/,/,/
CCOC(=O)C1=C(C)Nc2nc3ccccc3n2C1c1ccc(O)cc1 (stereo not given),-8.8%,-2.0%,10.5%,0.8%,-22.1%
O=C(NCC1CCCO1)C1C2C=CC3(CN(Cc4cccs4)C(=O)C13)O2 (stereo not given),2.4%,-0.9%,4.65µM*,0.6%,6.9%
CCN(C(=O)COC(=O)CCCOc1ccc(Cl)cc1C)c1c(N)n(Cc2ccccc2)c(=O)[nH]c1=O,-10.7%,/,/,/,/
Cc1ccc(C(C)C)cc1-n1nnc(-c2cccc(Cc3ccc4ccccc4c3)c2)c1C(C)O (stereo not given),-10.9%,/,/,/,/
COc1ccc(-c2cc(C(=O)NCc3ccco3)c3ccccc3n2)cc1OC,2.3%,/,/,/,/
CCc1nc(N)nc(N)c1-c1ccc(Cl)cc1,-2.1%,-6.8%,4.26µM*,1.3%,0.0828µM*
COC(=O)CCC(=O)N1CCC(CCC(=O)NCc2ccc(F)cc2)CC1,2.6%,7.0%,5.22µM*,-0.9%,-5.8%
Cc1ccc2ccc3ccc(C)nc3c2n1,?,-62.2%,17.9%,-32.2%,0.233µM*
CNCCC=C1c2ccccc2C=Cc2ccccc21,-17.1%[18.4 µM],/,/,/,/

# Compound activity as filed in PubChem.
